Assay results reported in PubChem BioAssay (NCI).
“And” between values parts separate entries of the source, which are not always exact repeats. Identical values can stand only once. Compounds without any hit were thinned out: in the full panel of roughly 83,000, 20% have a hit.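 Results are percent growth after 48 hours of single-concentration exposure. 100 means growth as in untreated cells, lower positive values show inhibition; negative values down to -100 show cell death.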 The source made the active and inactive calls. Rule for the calls: active = growth percent below 10; inactive = the rest.

Test system: MDA-MB-468 breast
Assay: NCI-60 one-dose screen, 48 h (100 = growth as untreated, 0 = no growth, -100 = all killed)
Conditions: 10 µM unless noted

SMILES | growth
Cc1nn(-c2ccc(Cl)cc2)c2nc3c(nc12)C(=O)C(=O)c1ccccc1-3 | 65.3% (inactive)
COC(=O)N[C@@H](C)CNc1nccc(-c2cn(C(C)C)nc2-c2cc(Cl)cc(NS(C)(=O)=O)c2F)n1 | 99.4% (inactive)
CCn1c2ccc(/C=N/NS(=O)(=O)CCN(C)C)cc2c2cc(/C=N/NS(=O)(=O)CCN(C)C)ccc21 | 92.9% (inactive)
Cn1ccc(=O)nc1 | 71.1% (inactive)
Oc1ccc(Br)cc1Sc1cc(Br)ccc1O | 82.3% (inactive)
Cc1ccc2c(-c3cc(-c4ccccc4)nc(N)c3C#N)cc(=O)oc2c1 | 103% (inactive)
O=[N+]([O-])c1c(S(=O)(=O)O)cc2cc(S(=O)(=O)O)ccc2c1[N+](=O)[O-] | 111% (inactive)
OC(CSc1ccccc1)CN1CCN(c2ccc(Cl)cc2)CC1 (stereo not given) | 86.7% (inactive)
O=C(N/N=C/c1ccc(O)cc1O)c1cccc(Nc2ccnc(C(F)(F)F)c2)c1 | 43.1% (inactive)
CCC(C)(C)C(=O)O[C@H]1C[C@@H](C)C=C2C=C[C@H](C)[C@H](CC[C@@H]3CC=CC(=O)O3)[C@H]21 | 52.1% (inactive)
CNCc1cccc2c1OCCOCCOCCN(CCN1CCOCC1)S(=O)(=O)c1ccc(cc1)-c1cnc(N)c(n1)C(=O)N2 | 53.9% (inactive)
N#Cc1cc(-c2nc3ccccc3s2)c(=O)n(NS(=O)(=O)c2ccc(Cl)cc2)c1N | 99.6% (inactive)
Cn1c2nc3ccccc3c-2nc2ccccc21 | 75.4% (inactive)
Cc1nc2cc(NC(=O)CN3CCN(CCN4C(=O)c5cccc6cccc(c56)C4=O)CC3)ccc2s1 | 38.2% (inactive)
C=C1CCC2C3(C)COC(c4ccc(SC)cc4)OC3CCC2(C)C1C/C=C1/C(=O)OCC1O (stereo not given) | 77.4% (inactive)
CCCCCCCCCCCCCCCCS(=O)(=O)Nc1cc(C(=O)NN)cc(C(=O)NN)c1 | 45.2% (inactive)
COc1ccccc1C(=O)Nc1cccc2c1C(=O)C(=O)C=C2 | 103% (inactive)
COc1ccc(/C=C(/c2ccccc2)[N+](=O)[O-])c(OC)c1 | -56.5% (active)
O=C1[C@@H]2Cc3c([nH]c4ccccc34)[C@H](c3c(Cl)cccc3Cl)N2C(=O)CN1C1CCN(Cc2ccccc2)CC1 | -33.4% (active)
O=C(O)c1ccc2c3c(ncnc13)-c1ccccc1C2=O | 95.7% (inactive)

SMILES | growth
O=C(c1nnc(Nc2ccccc2Br)o1)c1c[nH]c2ccccc12 | 103% (inactive)
NC(N)=NC1CCCCC1 | 88.8% (inactive)
N#CC1=C(N)Oc2c(cnn2-c2ccc([N+](=O)[O-])cc2[N+](=O)[O-])C1c1ccccc1 (stereo not given) | 87.7% (inactive)
NC1(CO)COC(c2ccccc2)OC1 (stereo not given) | 99.7% (inactive)
CCCCCCCCCCC(C(O)c1ccccc1)N1CCCCC1 (stereo not given) | -21.9% (active)
CCN(CC)c1ccc(C(=O)c2ccccc2)cc1 | 105% (inactive)
O=C(c1ccccc1)c1c(/C=C/c2ccccc2)nc2ccccc2c1/C=C/c1ccc(Br)cc1 | 94.3% (inactive)
COC(=O)Nc1nc2ccc(Sc3ccccc3)cc2[nH]1 | -3.91% (active)
N#Cc1c(-c2ccccc2)cc(-c2ccccc2)n(CCCCC(=O)NO)c1=O | 20% (inactive)
O=C1COc2ccccc2C(=O)N1CCCCNc1ccccc1 | 94.5% (inactive)
CC/C=C\C[C@H](O)C/C=C1/C(=O)C=C[C@@H]1C/C=C\CCCC(=O)NC(C)C | 1.98% (active)
COc1ccc(-c2cc(=O)oc3ccc(Cl)cc23)cc1F | 26.5% (inactive)
Cc1cc(NS(=O)(=O)c2ccc(-c3cnc(C4CC4)o3)cc2)ccc1Cl | -6.6% (active)
CC(C)CNC(=O)c1ccccc1C(=O)NC1(C(=O)NCC(C)C)CCCC1 | 101% (inactive) and 121% (inactive)
N#Cc1c(-c2cccc(Cl)c2)cc(-c2cccc(F)c2)[nH]c1=O | 87.1% (inactive)
CCCCN(CCCC)CCCCCCCCC(O)c1cc2ccccc2c2ccccc12 (stereo not given) | 29.1% (inactive)
Cc1ccc(S(=O)(=O)Nc2ccc(Cl)cc2)cc1 | 107% (inactive)
O=C(/C=C/c1ccc(Oc2ccc(Br)cc2)cc1)c1ccc(Br)cc1 | 98.3% (inactive)
O=c1cc(Cl)nc2ccccn12 | 107% (inactive)
CCSc1nc2ccccc2o1 | 111% (inactive)
